# SW480 rerep: A quantitative high throughput screen for small molecules that induce DNA re-replication in SW480 colon adenocarcinoma cells. AID 624297, 2012. 340,000 compounds, 1.8% hits. SW480 DNA re-replication, Hoechst DNA content imaging, 48 h. Potency, µM (titrated, usually from 46.1 µM), for inactives: at the top dose re-replication activation, actives largely listed as activators; also: % of control where 0% means no effect; nearly all actives have a fitted effect of over 55% in size
#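 First, 250 cells per well were seeded. Next, compound or vehicle (23 nL) was pinned in, plates sat 48 hr at 37 C. Finally Hoechst was added for 40 min before fluorescence scanning.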
# MCF10A rereplic: A quantitative high throughput screen for small molecules that induce DNA re-replication in MCF 10a normal breast cells | MCF 10A DNA re-replication, Hoechst nuclear intensity, 48 h | Potency, µM (titrated, usually from 46.1 µM), for inactives: at the highest dose activity, positive = re-replication, actives largely listed as activators | 350,000 compounds, 2.9% hits; also: % of control where 0% means no effect; nearly all actives have a fitted effect of over 50% in size
# RGS4 inhibitor: Inhibitors of Regulator of G Protein Signaling (RGS) 4: qHTS; Transcreener GDP fluorescence polarization, RGS4-accelerated GTP hydrolysis; Regulator of G-protein signaling 4 (Homo sapiens), P49798; AID 504845, 2011; 390,000 compounds, 0.039% hits; Potency, µM (top dose mostly 114 µM), for the others: at the top dose activity change, negative = inhibition, usual class: inhibitors; also: % is scaled to controls: 0 for no effect and ±100 for the full control effect; nearly all actives have a fitted effect of over 75% in size
# Target sequence (P49798 whole entry, looked up): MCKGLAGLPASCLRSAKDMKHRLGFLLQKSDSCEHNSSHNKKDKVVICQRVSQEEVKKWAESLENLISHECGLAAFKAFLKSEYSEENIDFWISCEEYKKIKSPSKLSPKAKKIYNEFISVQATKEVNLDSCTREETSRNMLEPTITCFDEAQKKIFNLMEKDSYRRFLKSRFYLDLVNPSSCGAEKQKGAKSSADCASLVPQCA
#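 MLSMR compounds (23 nl, pin-transferred) preincubated 10 min at room temperature with a 500nM (2x) first reagent, then RGS4 at 900nM (2x) plus Transcreener GDP mix added; fluorescence polarization (620/688 nm) read before and after 90 min at 30 °C.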
# KB-3-1 tox: qHTS assay for MDR1-selective chemotherapeutics: Primary screen using the parental adenocarcinoma cell KB-3-1; Potency, µM (top dose mostly 46.1 µM), hits mostly cytotoxic; 400,000 compounds, 1.4% hits; AID 1347075, 2019; KB-3-1 viability, CellTiter-Glo ATP luminescence, 72 h; also: % is scaled to controls: 0 for no effect and ±100 for the full control effect; nearly all actives have a fitted effect of over 60% in size
#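 Parental KB-3-1 viability, qHTS format: 72 h compound exposure, 37 °C; CellTiter-Glo; media-only wells and DMSO plates as controls; concentration-effect fits on corrected data.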
# KB-V1 cytotox: qHTS assay for MDR1-selective chemotherapeutics: Primary screen using the drug-selected MDR subline cells KB-V1. KB-V1 MDR cells viability, CellTiter-Glo, 72 h. Potency, µM (top dose mostly 46.1 µM), actives largely listed as cytotoxic. 400,000 compounds, 3.4% hits. AID 1347076, 2019; also: % is scaled to controls: 0 for no effect and ±100 for the full control effect; nearly all actives have a fitted effect of over 60% in size
#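 In this primary screen, KB-V1 cells overexpressing P-gp are incubated with library compounds (lowest to highest concentration) for 72 h at 37 degrees C before a luminescent ATP viability read.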
# TSG101-PTAP inh: qHTS Assay for Iinhibitors of HIV-1 Budding by Blocking the Interaction of PTAP/TSG101 | Fluorescence polarization, FITC-PTAP peptide / Tsg101 binding | Potency, µM (highest dose often 115 µM), for the others: at the top dose activity change, negative = inhibition, usual class: inhibitors | 340,000 tested, under 10 active | AID 493005, 2010; active = well fitted inhibition curve with a large enough effect in the main read-out, with a control signal flat, not every such curve was filed as active; inconclusive = small, poorly fitted or top-dose-only effect, or effect the other way, or a change in a side signal; inactive = no such curve, though single readings can be large or run the other way; also: % of control where 0% means no effect
# Target sequence (Q99816 whole entry, looked up): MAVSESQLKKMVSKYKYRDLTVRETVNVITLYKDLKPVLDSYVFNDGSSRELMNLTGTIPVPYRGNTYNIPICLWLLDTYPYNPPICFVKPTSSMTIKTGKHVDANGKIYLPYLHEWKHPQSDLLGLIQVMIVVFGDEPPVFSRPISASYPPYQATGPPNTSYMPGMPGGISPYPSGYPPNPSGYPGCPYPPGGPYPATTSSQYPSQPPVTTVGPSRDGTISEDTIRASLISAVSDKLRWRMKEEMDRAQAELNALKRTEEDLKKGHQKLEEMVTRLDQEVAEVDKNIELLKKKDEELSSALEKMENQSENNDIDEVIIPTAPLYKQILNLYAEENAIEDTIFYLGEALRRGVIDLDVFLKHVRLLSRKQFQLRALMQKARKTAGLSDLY
#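 FP read-out: FITC-PTAP peptide, 50 nM final, binding Tsg101 binding domain, 10 uM final; 20 min, r.t.; 10 mM HEPES pH 7.5, 0.15 M NaCl, 0.01% Tween 20, 3 mM EDTA, 0.1 mM TCEP.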
# Starred values were filed as active, the others as inactive; i = inactive; ? = inconclusive; . = no result shown; ! = repeats disagree; [ ] = another dose, or the depositor's remark. Shown are actives, neighbours in structure and some others; about 6.6% of the full set was active somewhere. Unless noted, calls follow the shape of the dose curve; as a rule, active = well fitted curve in the direction sought with a large enough effect; inconclusive = small, poorly fitted or top-dose-only effect, or another doubt; inactive = no such curve, though single readings can be large; an effect the other way counts as inactive or inconclusive. Potency is read from the fitted curve at half-maximal effect.
SMILES,SW480 rerep,MCF10A rereplic,RGS4 inhibitor,KB-3-1 tox,KB-V1 cytotox,TSG101-PTAP inh
CCN(CCCNC(=O)CSc1cc(=O)n(CC)c2ccccc12)c1cccc(C)c1,.,.,4.8%,?,?,.
CC(C)c1ccc(-n2cccc2/C=C2/C(=N)N3C=CSC3=NC2=O)cc1,?,23.1µM*,-6.1%,?,20.6µM*,0.5%
O=C(Nc1ccc(C2CC2(Cl)Cl)cc1)c1ccccc1Br (centres undefined),2.0%,?,-13.2%,i,18.4µM*,0.6%
N#C/C(=C\c1cccn1-c1ccccc1)C(=O)NC1CCCCC1,?,0.5%,-23.2%,5.8µM*,4.61µM*,-3.4%
O=C(Nc1cccc(/C=C/c2nc3ccccc3c(=O)[nH]2)c1)c1ccccc1Cl,?,?,-0.3%,?,i,-0.3%
O=C(NC(NC1CCS(=O)(=O)C1)C(Cl)(Cl)Cl)c1cccc(Cl)c1 (centres undefined),0.7%,0.2%,35.0%,i,23.1µM*,-0.9%
CC(=O)N1CCN(c2ccc(NC(=O)c3ccc4c(c3)OCCO4)cc2Cl)CC1,-3.7%,?,-1.2%,i,?,0.7%
C=C(C)CNC(=S)N/N=C(\C)c1ccc(-n2ccnc2)cc1,-4.8%,?,-14.4%,i,14.6µM*,-0.3%
COc1ccc(NC(=O)CCCn2c(=O)c3sccc3n(Cc3ccccc3)c2=O)cc1,7.5%,-2.6%,-24.2%,i,i,0.1%
CN1CCN(c2oc(-c3ccccc3Cl)nc2S(=O)(=O)c2ccccc2)CC1,6.9%,0.7%,3.0%,i,?,0.7%
COC(=O)c1n[nH]n(-c2ccccc2)c1=O,.,.,7.0%,i,i,.
Cc1cc(C)c(S(=O)(=O)NCc2csc(-c3ccccc3)n2)c(C)c1,.,.,-13.3%,.,.,.
c1ccc(-c2cn(-c3ccccc3)c3ncnc(NCCCN4CCOCC4)c23)cc1,0.0%,?,2.8%,i,i,0.9%
COc1ccc(-c2n[nH]c(C(F)(F)F)c2-c2cc3ccccc3o2)c(O)c1,9.0%,-1.9%,-27.1%,i,18.4µM*,-1.5%
CCN(CC)C(=O)N1c2ccccc2C=Cc2ccccc21,6.9%,?,15.3%,3.66µM*,?,-2.6%
COc1ccc(-c2nc3sc(CCNC(=O)c4ccc(C(C)(C)C)cc4)c(C)n3n2)cc1,.,.,24.2%,i,i,.
CN(C)c1ccc(/C=N/NC(=O)c2ccc3c(c2)OCO3)cc1,11.9%,-0.5%,-24.3%,i,i,-2.9%
O=C(NCc1cccs1)c1nn(-c2ccccc2F)nc1CO,.,.,-6.9%,.,.,.
CCCn1c(C)cc(C(=O)CSc2nc3nc(C)cc(C)n3n2)c1C,-5.3%,8.4%,-16.8%,i,6.51µM*,0.1%
O=C(Nc1ccccc1)Nc1cc(OCC(F)(F)F)cc(OCC(F)(F)F)c1,15.1%,20.6µM*,-22.6%,?,16.4µM*,-2.0%
Cc1ccc2c(c1)[C@H]1[C@H](CO2)[C@H](c2ccccc2)[C@]2(C)C(=O)Nc3cc(F)ccc3C(=O)N12,?,5.8µM*,-0.6%,?,?,-3.4%
CN(C)CCN[C@H]1CCC2C3CC=C4C[C@@H](O)CC[C@]4(C)C3CC[C@@]21C (some centres undefined),?,20.6µM*,-4.8%,i,i,-1.0%
CCc1ccc(NC(=O)c2ccnc(C(C)(C)C)c2)cc1,-14.1%,-3.2%,-20.4%,i,20.6µM*,0.7%
CCc1nnc(NC(=O)c2ccc(S(=O)(=O)N(CC)Cc3ccccc3)cc2)o1,23.1%,?,-8.7%[11.4 µM],?,?,-2.7%
Cc1oc(-c2ccc(C(=O)Nc3ccc(F)cc3F)cc2)nc1COc1ccccc1,.,.,9.8%,i,i,.
SMILES,SW480 rerep,MCF10A rereplic,RGS4 inhibitor,KB-3-1 tox,KB-V1 cytotox,TSG101-PTAP inh
Cc1cccc(/C=C/c2cccs2)n1,.,.,.,2.31µM*,i,.
CCOc1ccccc1CNC(=O)c1ccc2c(c1)sc1nc(-c3cccc(OC)c3)cn12,.,.,2.3%,.,.,.
O=C(NCCc1ccccc1)C(=O)c1c(-c2ccccc2)cc2ccccn12,-7.8%,-3.2%,8.4%,i,20.6µM*,-0.3%
O=Cc1ccc(OCc2nnc(-c3ccccc3Br)o2)cc1,-21.8%,-8.2%,-5.1%,i,i,-12.7%
CC(=O)c1cc(F)c(N2CCOCC2)cc1C,-4.6%,-1.8%,4.5%,i,?,-4.9%
Cc1ccc(Cl)cc1N1CCN(C(=O)Cn2cnc3sc(C)c(S(=O)(=O)N4CCC(C)CC4)c3c2=O)CC1,.,.,-10.0%,?,i,.
COc1cc2cc(C(c3nnnn3C3CCCCC3)N(C)C3CCCCC3)c(=O)[nH]c2cc1OC (centres undefined),13.6%,2.1%,26.7%,20.6µM*,23.1µM*,-6.9%
Cc1ccc(Cl)cc1-n1ncc2c(Nc3ccc4c(c3)OCCO4)ncnc21,.,.,-11.4%,i,i,.
Cc1ccc(Oc2c(C(N)=O)cc([N+](=O)[O-])cc2[N+](=O)[O-])cc1,?,?,0.1%,20.6µM*,i,0.0%
CCOc1ccc(N(CC)S(=O)(=O)c2cc(Br)cc3c2N(C(C)=O)C(C)C3)cc1 (centres undefined),.,.,-3.7%,?,i,.
O=C(c1ccc(Cl)cc1)C(CN1CCCCC1)c1ccccc1 (centres undefined),?,?,?,23.1µM*,20.6µM*,4.1%
CC(C)(C)OC(=O)[C@H](Cc1ccccc1)NC(=O)c1[nH]cnc1C(=O)Nc1cccc(Cl)c1,6.8%[9.22 µM],14.6µM*,2.3%,?,?,-2.5%
